Most compounds without a hit are left out; they make up all but 21% or so of the library.
DRD3 agonist = D3 dopamine receptor (human) agonism | P35462 | D3R DiscoveRx beta-arrestin cells, luminescence, 90 min | max activation, % | actives 0.58% (n = 410,000); in the data active means max activation above about 30%
Target sequence (P35462 whole entry, looked up): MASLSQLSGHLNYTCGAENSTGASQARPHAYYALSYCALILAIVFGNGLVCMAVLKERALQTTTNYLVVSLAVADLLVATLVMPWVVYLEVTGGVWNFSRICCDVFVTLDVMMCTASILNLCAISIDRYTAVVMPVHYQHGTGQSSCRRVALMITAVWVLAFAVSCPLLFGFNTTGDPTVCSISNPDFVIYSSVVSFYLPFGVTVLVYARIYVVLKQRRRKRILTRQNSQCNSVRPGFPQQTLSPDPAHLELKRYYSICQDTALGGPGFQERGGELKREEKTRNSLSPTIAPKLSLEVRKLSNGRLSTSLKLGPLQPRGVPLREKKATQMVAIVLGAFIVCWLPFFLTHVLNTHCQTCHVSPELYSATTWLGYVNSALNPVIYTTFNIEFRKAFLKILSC
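Cells at 1500/well, incubated overnight, then treated with pinned compounds (dopamine as control) for 90 min at 37 degrees C. DiscoveRx reagent added for 30 - 60 minutes at room temperature; luminescence read.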
IL1B secr inh = inflammasome signaling inhibition, IL-1 beta readout | activity change, % at 57.5 µM | actives 4.7% (n = 360,000) | THP-1 LPS/ATP IL-1B secretion, AlphaLISA, 16 h; hits give low values | AID 743279; in the data active means activity change below about -50%; inconclusive means mostly about -30% to -49%
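Secreted IL-1B measured by AlphaLISA bead assay after 16 h compound exposure of THP-1 cells; compounds (final up to 57.5 uM) added 1 h before LPS (250 ng/mL) and ATP (1.25 mM) stimulation; lower signal means less secretion.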
ClpP mod = qHTS Assay for Activators of ClpP. ATP-dependent Clp protease proteolytic subunit (Bacillus subtilis (strain 168)), P80244. purified B. subtilis ClpP, FRET peptide cleavage, 20 min. Potency, µM (top dose mostly 57.5 µM). actives 1.9% (n = 340,000). AID 651965, 2013; active means well fitted falling curve with a large enough effect; inconclusive means small, poorly fitted or top-dose-only effect; inactive means no such curve, though single readings can be large or run the other way; further: the source files actives as falling curves though it sought activators and does not explain the sign; nearly all actives have a fitted effect of over 65% in size
Target sequence (P80244 whole entry, looked up): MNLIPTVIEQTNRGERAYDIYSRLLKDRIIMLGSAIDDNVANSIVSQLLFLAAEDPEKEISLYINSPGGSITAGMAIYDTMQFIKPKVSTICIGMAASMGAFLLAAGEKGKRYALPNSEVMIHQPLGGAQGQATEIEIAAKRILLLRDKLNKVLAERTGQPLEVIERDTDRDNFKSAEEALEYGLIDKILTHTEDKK
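ClpP 10 microg/mL final, pH 8 Tris/KCl buffer with BSA, glycerol, Tween-20; compound pinned in; FRET-FV substrate; RT 20 min; Ex320/Em430; ΔFRET vs ADEP 5.8 microM, DMSO, no enzyme.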
TDP1 cell CPT = growth inhibition of DT40 Tdp1-/-;hTDP1 cells with camptothecin (screen for TDP1 inhibitors); chicken DT40 Tdp1-/-;hTDP1 cells + 20 nM CPT, ATP luminescence, 48 h; Potency, µM (top dose mostly 46.2 µM), usual class: inhibitors; actives 12% (n = 420,000); AID 686979; further: nearly all actives have a fitted effect of over 55% in size
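Chicken DT40 Tdp1-/- cells stably complemented with human TDP1 were seeded at 400 cells/well in medium containing 20 nM camptothecin, exposed to pin-transferred compounds, and grown at 37 °C for at least 48 hr. Viability was read as ATP luminescence.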
TDP1 cell noCPT = qHTS for Inhibitors of human tyrosyl-DNA phosphodiesterase 1 (TDP1): qHTS in cells in absence of CPT. DT40 Tdp1-/- hTDP1 cells, no CPT, ATP luminescence, 48 h. Potency, µM (series often up to 46.2 µM), most hits filed as inhibitors. actives 15% (n = 420,000). AID 686978, 2013; further: nearly all actives have a fitted effect of over 55% in size
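Cells were dispensed at 400 per well, compounds added by pin tool, plates incubated ≥48 hr at 37 °C, then CellTiter-Glo added for 30 min at room temperature before luminescence reading. Line: DT40 Tdp1-/- complemented with hTDP1; camptothecin omitted.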
D3 antag = blocks the human D3 dopamine receptor; actives 2.5% (n = 360,000); AID 652054; max response, negative = inhibition, %; D3R cells, DiscoveRx beta-arrestin luminescence, antagonist mode; hits give low values; P35462; in the data active means max response below about -50%; inconclusive means no clear call, values can overlap the other calls
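Cells expressing the human receptor were seeded at 1500 cells/well, incubated overnight at 37 degrees C in 5% CO2, then exposed to library compounds with dopamine controls for 90 minutes at 37 degrees C before luminescent detection.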
Of the large screens only hits and unclear results are named; the others gave an inactive call. Unless noted, the call rests on the fitted dose curve; in most records, active means well fitted inhibition curve with a large enough effect; inconclusive means small, poorly fitted or top-dose-only effect; inactive means flat fitted curve, though single readings scatter.

COc1ccc([C@H]2C(C#N)=C([S-])N[C@](C)(O)[C@@H]2[n+]2ccccc2)cc1	none
Cc1ccc(S(=O)(=O)NCCC(=O)Nc2ncccc2O)cc1C	none
CN(Cc1cccnc1)C(=O)CNC(=O)COc1ccccc1	none (no result: ClpP mod)
CN(C)C(CNC(=O)Cc1cccc(C(F)(F)F)c1)c1ccccc1 (stereo not drawn)	none (no result: ClpP mod)
Cc1oc(-c2ccccc2F)nc1CS(=O)CC(=O)NC(C)C (stereo not drawn)	none (no result: IL1B secr inh, D3 antag)
Cn1c(-c2ccc3nc(N)sc3c2)nc2cc(N)ccc21	ClpP mod 10µM, TDP1 cell CPT inconclusive, TDP1 cell noCPT 23.1µM
CC(=O)N1CCN(S(=O)(=O)c2cccc(C(=O)OCc3cccc(F)c3)c2)CC1	TDP1 cell CPT inconclusive, TDP1 cell noCPT 23µM
Cc1ccc(CNC(=O)c2ccc3c(c2)c(C)c(C)n3Cc2ccccc2)o1	TDP1 cell CPT inconclusive, TDP1 cell noCPT inconclusive (no result: IL1B secr inh, D3 antag)
C=CCn1c(SCC(=O)c2[nH]c(C)c(C(C)=O)c2C)nnc1-c1ccncc1	ClpP mod 32µM, TDP1 cell CPT inconclusive, TDP1 cell noCPT 26µM, D3 antag inconclusive
COc1ccc(-c2cc(C(=O)N3CC4(C)CC3CC(C)(C)C4)no2)cc1OC (stereo not drawn)	TDP1 cell CPT inconclusive, TDP1 cell noCPT 16µM
Cc1cc(=O)oc2cc(OCC(=O)N3CC(C)OC(C)C3)ccc12 (stereo not drawn)	ClpP mod inconclusive
COc1ccc(-c2cc(-c3ccccc3)c(C#N)c(SCC(=O)Nc3ncc(C)s3)n2)cc1	ClpP mod 7.9µM, TDP1 cell noCPT inconclusive, D3 antag inconclusive
COc1ccccc1NC(=O)Cn1c(=O)n(CCCCCC(=O)NCc2ccccc2)c(=O)c2sccc21	TDP1 cell CPT inconclusive, TDP1 cell noCPT inconclusive (no result: IL1B secr inh, D3 antag)
COc1ccccc1N1CCN(C(=O)c2c(-c3ccccc3)noc2C)CC1	TDP1 cell CPT 10.3µM, TDP1 cell noCPT 7.31µM
O=S(=O)(Nc1nc(-c2ccccc2)cs1)c1cc(Cl)ccc1Cl	none
COc1ccc2c(c1)cc(CNc1ccc(OC)c(OC)c1)c(=O)n2CC(=O)Nc1ccccc1C	none (no result: IL1B secr inh, TDP1 cell CPT, TDP1 cell noCPT, D3 antag)
Cc1oc(-c2cccc(Cl)c2)nc1CN1CCCC(C(=O)NCc2ccco2)C1 (stereo not drawn)	TDP1 cell CPT inconclusive, TDP1 cell noCPT inconclusive
Cc1ccc(CNc2ncnc3[nH]ncc23)cc1	TDP1 cell CPT inconclusive, TDP1 cell noCPT inconclusive
Cc1cccc(-c2ccc([N+](=O)[O-])cc2CN2CCN(c3ncc(Cc4ccccc4)cn3)CC2)c1	TDP1 cell CPT 5.8µM, TDP1 cell noCPT 5.8µM
COc1ccc(C(=O)NCCS(=O)(=O)N2CCCC2)cc1	none
C[C@H](CO)N1C[C@H](C)[C@@H](CN(C)S(=O)(=O)c2cn(C)cn2)Oc2ccc(NS(=O)(=O)c3ccccc3)cc2C1=O	DRD3 agonist 35
COc1ccc(C(=O)COC(=O)c2ccc(Cl)nc2)cc1OC	ClpP mod 22µM
Cc1cccc(N2C(=O)CC(SC(=Nc3ccccc3)Nc3ccccc3)C2=O)c1 (stereo not drawn)	TDP1 cell CPT inconclusive, TDP1 cell noCPT inconclusive
CC1(c2nnc(-c3ccccc3)o2)CC(c2ccc([N+](=O)[O-])cc2)=NO1 (stereo not drawn)	DRD3 agonist 37.4, TDP1 cell CPT inconclusive, TDP1 cell noCPT 18.4µM
Clc1ccccc1OCc1nnc(-c2ccccc2Br)o1	IL1B secr inh inconclusive
CC1(C(=O)N/N=C/c2ccccc2)CC1(Cl)Cl (stereo not drawn)	none
Cc1cc(C)nc(N2CCN(S(=O)(=O)c3ccc(F)cc3)CC2)n1	TDP1 cell CPT inconclusive, TDP1 cell noCPT inconclusive
CC(=O)c1cccc(-c2ccnc3c2CC(C(=O)NCc2ccc(F)c(F)c2)O3)c1 (stereo not drawn)	TDP1 cell CPT 4.1µM, TDP1 cell noCPT 4.1µM
O=[N+]([O-])c1cc(S(=O)(=O)Nc2ccccc2)ccc1N1CCN(c2ccc(O)cc2)CC1	TDP1 cell CPT inconclusive, TDP1 cell noCPT inconclusive
COc1cc(=O)n2c(c1C(=O)N(C)Cc1nonc1C)CCN(Cc1ccccc1F)CC2	none (no result: DRD3 agonist, IL1B secr inh, ClpP mod, D3 antag)
Cc1ccc(-n2nnnc2SC(C)C(=O)Nc2ccc(Cl)cn2)cc1 (stereo not drawn)	IL1B secr inh -57, TDP1 cell CPT inconclusive, TDP1 cell noCPT inconclusive
Cc1nc(N2CCN(Cc3ccccc3)CC2)nc2c1C(=O)CCC2	ClpP mod inconclusive, TDP1 cell CPT 23µM, TDP1 cell noCPT 16µM
COc1cc(C(Nc2ccccn2)c2ccc3ccc(C)nc3c2O)cc(OC)c1O (stereo not drawn)	IL1B secr inh -116.2, TDP1 cell CPT 3.66µM, TDP1 cell noCPT 3.26µM, D3 antag inconclusive
Cc1cc(C)c(NC(=O)Cn2c(=O)n(Cc3ccc4c(c3)OCO4)c(=O)c3ccc(C(=O)NC4CCCCC4)cc32)c(C)c1	none (no result: IL1B secr inh, D3 antag)
Cc1cc(NNC(=O)c2cccc(C(F)(F)F)c2)nc2c1c(C)nn2C	TDP1 cell CPT 10.3µM, TDP1 cell noCPT 5.8µM
C[C@@H]1CN([C@@H](C)CO)C(=O)CCCn2cc(nn2)CO[C@H]1CN(C)C(=O)c1ccc2ccn(C)c2c1	TDP1 cell noCPT inconclusive
c1ccc(-c2c(-c3ccccc3)n(Cc3ccco3)c3ncnc(NCCCn4ccnc4)c23)cc1	IL1B secr inh -98, ClpP mod 25µM, TDP1 cell CPT inconclusive, TDP1 cell noCPT inconclusive, D3 antag -95
Cc1ccccc1-c1cccc(CN2CCN(C)C(CCO)C2)c1 (stereo not drawn)	IL1B secr inh -54
CC(NC(=O)Cn1c(=O)oc2cc(S(=O)(=O)N3CCCCCC3)ccc21)c1ccccc1 (stereo not drawn)	none (no result: IL1B secr inh, D3 antag)
CCCCC1(CC(=O)OC)C(=O)N(c2ccccc2)N(c2ccccc2)C1=O	ClpP mod 28µM
COc1ccc(C2CC(c3ccccc3)=NN2C(=O)c2ccc(F)cc2)cc1 (stereo not drawn)	IL1B secr inh -64, TDP1 cell CPT inconclusive, TDP1 cell noCPT 29µM, D3 antag inconclusive
CN1C[C@@H]2[C@@H]3C(=O)N(C)C(=O)[C@@H]3[C@](C)(C1=O)N2C(=O)c1ccc(Cl)cc1	none
O=C(Nc1cccc(S(=O)(=O)N2CCCC2)c1)[C@@H]1O[C@H](CO)[C@@H](O)[C@H]1O	IL1B secr inh -76

High-throughput results from PubChem BioAssay.
